Test results taken from PubChem BioAssay AID651607 (The Scripps Research Institute Molecular Screening Center, 2012).
Out of some 1,400 compounds screened, about 600 (43%) were called active. So high a share suggests a set chosen from earlier hits. Not all results are given here. Unmarked numbers belong to inactive results. No stated cut-off is given here; in the data, active means inhibition above about 17%; inactive means the rest.

system: methionyl-tRNA synthetase (Trypanosoma brucei brucei); test: inhibition of trypanosome methionyl-tRNA synthetase – biochemical, fluorescence polarization, orthogonal assay for T. brucei MetRS inhibitor project (AID 651607);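 further: 0% = vehicle wells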; settings: purified T. brucei MetRS, at 11.9 µM, hits give high values

Row | SMILES | inhibition
1 | O=C(NCC(O)c1nc2ccccc2[nH]1)c1ccc(Br)cc1 (stereo not drawn) | 17.1% (active)
2 | CC(C)OCCCNc1ncnc2c1[nH]c1ccc(F)cc12 | 80.6% (active)
3 | c1ccc2cc3c(NCCN4CCOCC4)ccnc3cc2c1 | 25.4% (active)
4 | Cc1ccccc1OCC(=O)NNC(=O)c1ccc(-n2cncn2)c([N+](=O)[O-])c1 | 11.1%
5 | Cc1c(CN2CCC(CO)(CCOc3ccccc3)CC2)[nH]c2ccc(Cl)cc12 | 20.1% (active)
6 | Cc1ccc(CNC(=O)CSc2nnc3c(n2)[nH]c2ccc(F)cc23)cc1 | 51.8% (active)
7 | c1ccc(CN=C2Nc3ccccc3CS2)nc1 | 5.74%
8 | Clc1ccc(-c2cc(C3CCNCC3)[nH]n2)c(Cl)c1 | 21.7% (active)
9 | COc1ccc(NC(=O)C(NC(C)=O)C(=O)NCc2ccccc2Cl)cc1 (stereo not drawn) | 1.33%
10 | Clc1ccccc1SCc1nc2ccccc2[nH]1 | -1.51%
11 | O=C(Cc1ccc(S(=O)(=O)N2CCOCC2)s1)Nc1ccc(Br)c(C(F)(F)F)c1 | 27.2% (active)
12 | OC(c1cc(Cl)cc(Cl)c1)c1ncc(-c2ccccc2C(F)(F)F)[nH]1 (stereo not drawn) | 58.3% (active)
13 | O=C(Cn1c2[n+](c3ccc(C(F)(F)F)cc31)CCCCC2)Nc1c(F)cccc1F | 9.23%
14 | CCCCN1C[C@H](c2ccc(Br)cc2)[C@@H](CC(=O)Nc2ccc(Br)cc2)C1=O | 33.1% (active)
15 | O=C(CSCC(=O)Nc1cccc([N+](=O)[O-])c1)Nc1ccccc1 | 8.38%
16 | CCCCCCCC[n+]1cccc(C(=O)N2c3c(nc(N)[nH]c3=O)NC(C)C2C)c1 (stereo not drawn) | 13.1%
17 | COc1ccc(OCC(O)CNC(=O)Nc2ccc(Cl)cc2)cc1 (stereo not drawn) | 51% (active)
18 | Cc1cc(C)cc(NC(=O)N(C)Cc2ccccc2)c1 | 4.52%
19 | Oc1[nH]c2ccc(Br)cc2c1N=Nc1nn[nH]n1 | 13.7%
20 | Fc1ccc(NC(=S)N2CCc3[nH]c4ccccc4c3C2)cc1 | 18.4% (active)
21 | O=[N+]([O-])c1ccc(N2CCN(c3ccc(O)cc3)CC2)c(Cl)c1 | 8.79%
22 | Cc1ccc(-c2cnc(C(O)c3cc(Cl)cc(Cl)c3)[nH]2)cc1 (stereo not drawn) | 43.7% (active)
23 | O=C(Nc1ccccc1)Nc1nnc(COc2ccccc2F)s1 | 23.8% (active)

Row | SMILES | inhibition
24 | O=C(CC(=O)Nc1ccc(Cl)c(Cl)c1)N/N=C/c1ccc(O)cc1 | 30.8% (active)
25 | Cc1ccc(S(=O)(=O)N(C)C)cc1NC(=O)c1ccc(-n2cncn2)c([N+](=O)[O-])c1 | 34.4% (active)
26 | O=C(NCCN1CCOCC1)c1ccccc1N1C(=O)[C@@H]2Cc3c([nH]c4ccccc34)C(c3cccc(Cl)c3)N2C1=O (stereo partly drawn) | 13.3%
27 | O=S(=O)(c1ccc(Br)cc1)N1CCC(c2nc3ccccc3[nH]2)CC1 | 4.17%
28 | COc1ccc(CCn2ccc(O)c(Cc3ccc(Cl)cc3Cl)c2=O)cc1OC | 2.44%
29 | CSc1nsc(NC(=O)Nc2ccccc2)n1 | 18.2% (active)
30 | COC(=O)CN1C(=S)N(c2ccccc2)C(=O)C1CC(=O)Nc1ccc(Cl)cc1 (stereo not drawn) | 15%
31 | O=C(NCc1cccc(CNC(=O)Nc2cccc(O)c2)c1)Nc1cccc(O)c1 | 8.48%
32 | O=C(/C(=N\O)n1cncn1)c1ccc(Br)cc1Br | 4.41%
33 | Cc1ccc(N2C(=O)CC(NCc3ccc4c(c3)OCO4)C2=O)cc1Cl (stereo not drawn) | 55.8% (active)
34 | CN(C(=O)CSc1nnc(-c2c[nH]c3ccccc23)o1)C1CCS(=O)(=O)C1 (stereo not drawn) | 15.7%
35 | O=C(Nc1ccc(S(=O)(=O)Nc2ncccn2)cc1)c1cncc(Br)c1 | -0.88%
36 | O=C(OCc1nc2ccccc2[nH]1)C1CCCCC1 | 9.3%
37 | O=C(NNC(=O)c1ccc(-n2cncn2)c([N+](=O)[O-])c1)c1ccccc1 | 32% (active)
38 | NC1=NC(=O)S/C1=C\c1ccc(O)cc1 | 16%
39 | Cc1ccc(NC(=O)C(C)c2cccc(C(=O)c3ccccc3)c2)cc1 (stereo not drawn) | 65.3% (active)
40 | O=C(Nc1cccc([N+](=O)[O-])c1)N1CCc2ccccc2C1 | 11.1%
41 | O=S(=O)(NCc1ccc(Cl)cc1Cl)c1cccs1 | 13.7%
42 | COc1ccccc1-n1c(SCC(=O)Nc2ccc(Cl)cc2)nc(O)c(Cc2ccccc2)c1=O | 57.9% (active)
43 | O=C(O)CCn1c(O)c(C=C2N=c3ccccc3=N2)sc1=S | 17.1% (active)
44 | O=C(Cn1c(NCCO)nc2ccccc21)c1ccc(Cl)cc1Cl | -2.79%
45 | CCN1CCCC1CNc1ncnc2c1[nH]c1ccc(F)cc12 (stereo not drawn) | 31.6% (active)
46 | S=c1[nH]nc(CSCc2ccc(Cl)cc2Cl)n1-c1ccccc1 | 2.4%

Row | SMILES | inhibition
47 | Cc1ccc(S(=O)(=O)c2c[nH]c3ccc(Cl)cc3c2=O)cc1 | 60.6% (active)
48 | O=C(CSc1nc2ccccc2[nH]1)N/N=C/C=C\c1ccccc1[N+](=O)[O-] | 12.7%
49 | Cc1ccc(S(=O)(=O)c2c[nH]c3ccc(C)cc3c2=O)cc1 | 20.1% (active)
50 | CCCCN(C)Cc1c(C)[nH]c2ccc(Cl)cc2c1=O | 39.9% (active)
51 | Cn1c(CCCOc2ccc(Cl)cc2Cl)n[nH]c1=S | 11.9%
52 | CCN(CC)C(=O)C(=O)c1cn(CC(=O)NCc2ccc3c(c2)OCO3)c2ccccc12 | 50.9% (active)
53 | CC(=N\NC(=O)c1cc(Br)ccc1O)/C(=N/O)C(=O)Nc1ccccc1 | 4.72%
54 | NS(=O)(=O)c1ccc(CCNC(=O)Nc2ccc(Cl)cc2)cc1 | 21.5% (active)
55 | O=C(O)c1ccc(NS(=O)(=O)c2ccc3c(c2)C(=O)c2cc(S(=O)(=O)Nc4ccc(C(=O)O)cc4)ccc2-3)cc1 | 1%
56 | CN(C(=O)CSc1nnc(Nc2ccccc2)s1)C1CCS(=O)(=O)C1 (stereo not drawn) | -4.02%
57 | CCCCCn1nnnc1-c1nc2cc3ccccc3cc2[nH]c1=O | 24.4% (active)
58 | CC(=O)c1ccc(NC(=O)c2ccc(-n3cncn3)c([N+](=O)[O-])c2)cc1 | 50.4% (active)
59 | O=C(NNc1cc(Cl)cc(Cl)c1)c1c(F)cccc1Cl | 37.3% (active)
60 | OCCNc1nc2ccccc2n1-c1ncnc2sc3c(c12)CCC3 | 12.1%
61 | O=C1CCCN1CCCNc1ncnc2c1[nH]c1ccccc12 | 28.8% (active)
62 | O=C(Nc1ccc(Cl)cc1)N1CCc2[nH]c3ccccc3c2C1 | 8.86%
63 | c1ccc2cc3[nH]c(CN4CCCCC4)nc3cc2c1 | 3.4%
64 | Cc1ccc(O)c(CNc2nc3ccccc3[nH]2)c1 | 77.9% (active)
65 | CC(C)(C)c1ccc(/C=C2\SC(=O)N=C2N)cc1 | 22.6% (active)
66 | COc1ccc(-c2[nH]ncc2/C=N/NC(=O)c2cc(Br)ccc2O)c(OC)c1 | 15.2%
67 | CCO[C@@H]1OC(C(=O)NCc2nc3ccccc3[nH]2)=C[C@H](C2CCCCC2)[C@H]1CCCO | 17.2% (active)
68 | COC(=O)/C(=C\Nc1ccccc1)NC(=O)c1ccc(Cl)cc1Cl | 59.6% (active)
